Data published in the supplement of paper PMC11417369.
The full ranking holds about 25,000 sequences; the median of “ln(normalized median fluorescence intensity)” is about 9.3, and the highest 2% start at about 10. What follows is part of a selection rich in the highest values, with near analogues and random picks from the rest.

Tested on: PF3D7_0420300 AP2 domain 1 (GST-tagged)
Test: gcPBM binding intensity (ln(normalized median fluorescence intensity)); higher = stronger DNA binding
Summary of the method: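 Binding intensity values are the highest Masliner-normalised natural-log median intensity among replicate spots of either probe orientation. The binding step lasted 1 h in 1× PBS with 1% milk, 0.2 mg/ml BSA, 0.5% salmon testes DNA and 0.03% Triton X-100, using GST-tagged P. falciparum DNA-binding domains expressed in E. coli on an Agilent 4 × 180k array of primer-extended double-stranded 36-bp intergenic genomic probes plus negative controls. Alexa488 anti-GST antibody and a 488 nm scan detected bound protein.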

Row | Sequence | gcPBM binding intensity (ln)
1 | TATACACATAGACACACACACAAAAAAAAAAAAAAA [CACACA_site6338] | 9.73
2 | AAAAAGAAAAAACTTACACACATATATACCCCCATG [CACACA_site4463] | 10.2
3 | AAAAAATAATTGAAGTGTACGTACAATGATTTTACT [XGTACX_site7663] | 9.35
4 | ATAAAAAGGAAACACACACACACACCCATATATATA [CACACA_site904] | 10.2
5 | AAAAAAAAAAAAAACACACATACATACATACATATA [CACACA_site4121] | 9.74
6 | TACAGACAGAAATGCACACACATATTTATATTTATA [CACACA_site7139] | 9.75
7 | TAATAATAGAAACACACACACATAGACATATATATA [CACACA_site1307] | 10.1
8 | TATATAAATAGACACACACACACCTTATAATTACTA [CACACA_site7828] | 10
9 | AACACGCGCAGACACACACACACACCCACATATATA [CACACA_site2205] | 10.2
10 | ATATAATATGTTGAATGTACTTAAAAAAATGTATCT [XGTACX_site5385] | 9.21
11 | AAGTAAAAAAATAGCACACACACAAAAACACAGACA [CACACA_site4839] | 10.2
12 | AATTAGATACTAACAAGTACATATATATATATATAT [XGTACX_site2252] | 9.59
13 | AAAAAAAAAAAAAAAACACACACATATATATATATA [CACACA_site8571] | 9.51
14 | TAAGGATAAATAAAATGAAATGAAATAAATAAATGA [XGTACX_negctrl_site539] | 9.24
15 | CATACATACAGACACACACACATATATATATATATA [CACACA_site2920] | 9.91
16 | TTTAAATACAGACATACACACATACACCCACATATA [CACACA_site8078] | 9.81
17 | TATATATTAAAACACACACACATATATATATATATA [CACACA_site3787] | 9.67
18 | TACATGCAAAAAATTCCACACACACCCCCACATATA [CACACA_site8329] | 10.2
19 | TGATATTTTTCCATAGTGCAAAATATAGTAATGTAT | 9.11
20 | TATATACACATATATACACACACATATATATATATA [CACACA_site9127] | 9.79
21 | AAAAAAAAAAAACATACACACAAATAAATACATACA [CACACA_site6073] | 9.9
22 | TAATATATATATATATGTACATATATATTATGTATA [XGTACX_site4690] | 9.07
23 | CAAGCACCCAGACACACACACACACCCACACCCACA [CACACA_site369] | 10.2

Row | Sequence | gcPBM binding intensity (ln)
24 | TTAAACTTGAGACACACACACACACGGATATAAAAA [CACACA_site6495] | 10.2
25 | ATAGTAATAGAATGATTGCACTTAAATTTTCCCTCT | 9.19
26 | TGTATTAATAAAAATACACACATCATATTATAGAAA [CACACA_site7629] | 9.49
27 | AATACACGCAGACACACACACACACGCACATATATA [CACACA_site6447] | 10.3
28 | ACATATAAAATGTATACACACAAATATTACAGAGAT [CACACA_site4920] | 9.8
29 | CACAAATATATACATACACACATATATACACATATA [CACACA_site8024] | 9.86
30 | TATATATGTAGACGTTGTACTTTTTTGTAAGTTTAA [XGTACX_site5638] | 9.13
31 | AGAAAAAAAAAACACACACACACACCCTCAATATAA [CACACA_site39] | 10.1
32 | AAAAAAAAAAAAAGTACACACTTTTGCGTACAAGTA [CACACA_site5672] | 9.32
33 | AAAAATATAATATAATGTACACATAAACAAAAAAAA [XGTACX_site3658] | 9.58
34 | ATAAATAAATAAAAGCGTACATATATATAAAATATA [XGTACX_site8107] | 9.39
35 | AAAAGATAATTATGCACACACACACCCAGACACAAC [CACACA_site5428] | 10.1
36 | TATGAAATATTTATACACAGAACTTCATAATTTTCA [TGCATGCA_negctrl_site509] | 9.04
37 | AAAAAACAAAAACACACACACACATATATATATATA [CACACA_site3654] | 10.2
38 | TTAATTAGAAATCATACACACATATAAATAAATATA [CACACA_site6225] | 9.6
39 | CACAATGGTTTATATACACACTGTTGCAAATTCTTC [CACACA_site5659] | 9.45
40 | CACACGCACAGACACACACACACATATAAATATGTA [CACACA_site6300] | 10.1
41 | TAAATAAAAAAACACACACACATATATATATATATA [CACACA_site2269] | 9.94
42 | GTTTCCTTAATATTCACACACATATCTATAATATAT [CACACA_site6959] | 9.87
43 | CAAAAAAAGTTATACACACACACACGGATATAAATA [CACACA_site6619] | 10.1
44 | TACACTTTTTTTTGTACACACTAAAAAGATTAACAA [CACACA_site6037] | 9.07
45 | GTTAATATTTTTGGGGGTACTTAAAAAAAAAAAAAA [XGTACX_site1477] | 9.22
46 | TATAATCATATTAAGGGTACATATGTGTAAATATTT [XGTACX_site6018] | 9.23

Row | Sequence | gcPBM binding intensity (ln)
47 | AGAAATACAAAATAAATATAAGAAACAAAATATTTA [CACACA_negctrl_site780] | 9.42
48 | ATATATTATTTCTAGTGTACATACCCATATATAATA [XGTACX_site8902] | 9.46
49 | TATATAAAGATATATACACACAAAAAAAAAAAAAAA [CACACA_site6778] | 9.32
50 | AAAAAAAACAAACACACACACAAATATTTATATATT [CACACA_site436] | 10.1
51 | AAAGAAAAATTAACATGTACAAAAATTACTTGTTCA [XGTACX_site6725] | 9.21
52 | TATAAAATATAAATAAATAAATAAATATATATATAT [TGCATGCA_negctrl_site448] | 9.11
53 | ACCAAAAAAAAAAAAAAAAAAATATACATATATATA [GTGCAC_negctrl_site582] | 9.05
54 | TGAGATAACAAAAGTTGTACTTTTTTTTTTTTTTTT [XGTACX_site3004] | 8.89
55 | TTAAAATGTTGTAACGTGCACATTTTGTGGAAATCA [GTGCAC_site9559] | 9.07
56 | ATATATCTGTATGGCACACACGGATAAATATATATA [CACACA_site4668] | 9.52
57 | CCTTTATATTATAAAAGTACATAATATTTTATAAGT [XGTACX_site1629] | 8.96
58 | TTTATATTATTTTAAACATGCACAAGTATAATTTAT [TGCATGCA_site233] | 8.97
59 | TATATAACTGTCTTCACACACACATATAAATAAATA [CACACA_site7317] | 9.77
60 | TATTTTATTATACCAAGTACAAAATTTAAATATGAA [XGTACX_site5478] | 8.99
61 | ATAATTAACAAATACACACACACACGCCCACAAAAA [CACACA_site6389] | 10.2
62 | AAAAAAAACACGCGCACACACACACCCACAGACACA [CACACA_site5253] | 9.92
63 | TGGTAATACCCATACACACACACATACCCATATATA [CACACA_site5509] | 10.1
64 | ATAAATATCATATATATACACACGTAATACATAATA [CACACA_site4001] | 9.56
65 | TATGTTAAAAAAAAAAAAAAGAAAAAAATAAAAGGA [CACACA_negctrl_site119] | 9.44
66 | CTTACCAAAAAACACACACACACAAAATATATAAAT [CACACA_site1870] | 10.3
67 | TGTAATAAATAGTACACACACACATATATATATATT [CACACA_site1388] | 9.94
68 | ATAAAATGAACAAACACACACACATATATTTATATA [CACACA_site7181] | 10.1
69 | TATGATTTTTATATATGTACGTATGGTGTTTTACAA [XGTACX_site6100] | 9.21

Row | Sequence | gcPBM binding intensity (ln)
70 | AAATATAAATGGTAATACACATACACACACACATAC [XGTACX_negctrl_site459] | 10.2
71 | AAAAAATCACAACACACACACACACTAATAAAAAAA [CACACA_site8410] | 10.2
72 | AAAAAAAAAAAACACACACACACACCGAAATATATA [CACACA_site4261] | 10.2
73 | TATGTGAATATAATCACACACAATACGGAAAGAGAC [CACACA_site7311] | 10.2
74 | CATATAAATAAATACACACACACACGCCTTATAATT [CACACA_site7830] | 10.2
75 | ATGGACAAAAAATATATACACACGAGGAAACCAACA [CACACA_site3726] | 10.1
76 | TATATAAATATTCGTAGTACAATACAATTATAAGTA [XGTACX_site3068] | 9.15
77 | CATATTTTTTCTTAAACACACACATATATATATATA [CACACA_site8920] | 9.61
78 | AATATATATAAATATTGTACAAAAATATATATATAT [XGTACX_site2910] | 9.26
79 | AATATAGATACATATACACACACACCCATACATATA [CACACA_site9137] | 10.1
80 | AATAAAAACAAACAAAAAAACAAATAAATAAATAAA [CACACA_negctrl_site483] | 9.65
81 | TATTAATACAGACACACACACACACCCAATAAAATA [CACACA_site243] | 10.1
82 | ATATTATAGATATACACACACACATGCATGCACATA [CACACA_site6203] | 10.1
83 | GATATTAAAATATGTAGTACACATATTATATCATAT [XGTACX_site4167] | 9.18
84 | TGTAGTCTGGAGAAAAGTACATAGTATCTGGTAACA [XGTACX_site4940] | 9.2
85 | CAAAGAGAAATAAACACACACAAAATAAAGAAAAAA [CACACA_site2245] | 9.74
86 | ATTAAATACATTAACACACACACAAATATATACATA [CACACA_site2881] | 10.1
87 | ATTATAAACCATAATTAACACACAAAATAAGTTACA [CACACA_site9057] | 9.75
88 | CACACGCACGAACACACACACATATAAATATAAATA [CACACA_site6299] | 9.92
89 | TAATTTCTTATGTATTGTACAAATAATGTATGATAT [XGTACX_site270] | 9.2
